Data: PubChem BioAssay

Target: Carbonic anhydrase 2 (Homo sapiens) (UniProt P00918)
Assay: compounds binding carbonic anhydrase 2 – biochemical, small-molecule microarray, Alexa647-labelled CAII, profiling panel (AID 1122)
Conditions: CAII-A647 binding fluorescence, higher = more signal

Row | Structure (SMILES) | composite z-score
1 | O=C(CS)NCCCCCNC(=O)[C@H]1C[C@H]2C(=O)N3CCC[C@H]3C(=O)N2[C@H]1c1ccc(O)cc1 | 0.729
2 | N#Cc1ccc(NN2C(C(O)CCc3ccccc3)C=CC3C(=O)N(c4ccccc4)C(=O)C32)cc1 (stereo not given) | 0.745
3 | O=[N+]([O-])c1ccc(C[n+]2ccc3ccc(O)cc3c2)o1 | 0.64
4 | Cc1ccc(S[C@]2(C(=O)NC(C)C)CC(=O)N(Cc3cc(C(F)(F)F)cc(C(F)(F)F)c3)[C@@H]2c2ccc(CO)cc2I)cc1 | 0.788
5 | COC(=O)[C@@]1(Cc2ccccc2N=[N+]=[N-])N=C(c2ccc(OCCCO)cc2)O[C@H]1c1ccccc1CN=[N+]=[N-] | 0.571
6 | O=C(NCc1ccccc1)c1ccc(Br)cc1[N+](=O)[O-] | 0.727
7 | C=C(COC)/C(=C/C[C@H](OC(C)=O)c1ccc(OCCO)cc1)c1cnc2ccccc2c1 | 0.797
8 | COc1cc2c(cc1OC)CN(C(=O)[C@H]1[C@@H]3C(=O)O[C@@H](c4ccccc4)[C@@H](c4ccccc4)N3[C@@H](c3ccccc3OCCO)[C@]13C(=O)Nc1ccc(C#CC4(O)CCCCCC4)cc13)CC2 | 0.314
9 | COCCOC(=O)N1C(=O)[C@@]2(c3cc(C#CCCO)ccc31)[C@H](c1ccc(O)cc1)N1[C@H](c3ccccc3)[C@H](c3ccccc3)OC(=O)[C@H]1[C@@H]2C(=O)Nc1nc2ccccc2s1 | 0.16
10 | CC[C@H]1C2=C3C(CC[C@H]4C(OC)OC[C@](C)([C@@H]34)N(C(=O)OC(C)(C)C)C2)C(CO)C1CO (stereo not given in full) | 0.486
11 | CN(C)C(=O)[C@@]1(Cc2ccccc2N=[N+]=[N-])N=C(c2ccc(OCCCO)cc2)O[C@H]1c1ccccc1CN=[N+]=[N-] | 0.622
12 | CC(C)[C@H]1NC(=O)[C@@]23C(=O)N[C@@H](Cc4ccccc4)C2[C@H](C)[C@@]2(C)O[C@H]2C3/C=C/C/C=C\CNC(=O)[C@H](C)NC1=O (stereo not given in full) | 0.811
13 | O=C1c2ccccc2[C@](Cc2ccccc2I)(C(=O)NCc2ccccc2)[C@H](c2ccc(CO)cc2)N1Cc1ccccc1C(F)(F)F | 0.631
14 | O=C1c2ccccc2[C@](Cc2ccccc2I)(C(=O)NCC(F)(F)F)[C@H](c2ccc(CO)cc2)N1Cc1ccccc1C(F)(F)F | 0.411
15 | CCC1=C2CN(Cc3ccccc3Br)[C@@H]([C@@H](O)Cc3ccccc3)C2C=CCC1 (stereo not given in full) | 0.366
16 | C=CCc1cccc([C@H]2N[C@H](C(=O)O)CC[C@@H]2C)c1 | 0.0666
17 | COC(=O)C1=CC(c2ccc(CO)cc2)=CC(c2cccs2)N(Cc2cccc(OC(F)(F)F)c2)C=C1C(=O)OC (stereo not given) | 0.671
18 | C=C(CCCC)C(=O)CC[C@@H](OC(=O)c1cccnc1)c1cccc(OCCO)c1 | 0.15
19 | CO[C@H]1COC(=O)[C@H](Cc2ccccc2)NC(=O)CC=C[C@@H](C)[C@H](OC)COC(=O)CC=C[C@@H]1C | -0.142
20 | COCCOC(=O)N1C(=O)[C@@]2(c3cc(C#CCC(C(=O)OC)C(=O)OC)ccc31)[C@H](C(=O)N1CCN(c3ncccn3)CC1)[C@H]1C(=O)O[C@H](c3ccccc3)[C@H](c3ccccc3)N1[C@@H]2c1ccc(O)cc1 | 0.55
21 | CCCC=C(CCC)[C@@H](NS(=O)(=O)c1cccc(C(F)(F)F)c1)c1ccc(C(=O)OC)cc1 | 0.169
22 | NC(=O)[C@H]1[C@@H]2C(=O)O[C@@H](c3ccccc3)[C@@H](c3ccccc3)N2[C@@H](c2ccc(O)cc2)[C@]12C(=O)Nc1ccc(C#CCCO)cc12 | 0.72
23 | O=C(O)[C@@H]1Cc2c([nH]c3ccccc23)[C@@H](c2ccccc2)N1 | -0.0448
24 | COc1cc2c(cc1OC)CN(C(=O)[C@@H]1[C@H]3C(=O)O[C@H](c4ccccc4)[C@H](c4ccccc4)N3[C@H](c3ccccc3OCCO)[C@@]13C(=O)Nc1ccccc13)CC2 | 0.609
25 | CCCC=C(CCC)[C@@H](NS(=O)(=O)c1ccc(-c2ccccc2)cc1)c1ccc(C(=O)OC)cc1 | -0.291
26 | O=C/C=C/c1ccccc1Cl | 0.408
27 | [N-]=[N+]=NCc1ccccc1[C@H]1OC(c2ccc(OCCCO)cc2)=N[C@@]1(Cc1ccccc1N=[N+]=[N-])C(=O)NCc1ccccc1 | 0.579
28 | O=C1c2ccccc2[C@](Cc2ccccc2I)(C(=O)O)[C@H](c2ccc(CO)cc2)N1C1CCCCC1 | 0.739
29 | C=CCC(OC(C)=O)[C@@H]1[C@@H](N(Cc2cc3ccccc3o2)C(=O)Cc2ccc(F)cc2)c2cc(OCCCO)ccc2N1C(=O)c1ccc(-c2ccccc2)cc1 (stereo not given in full) | -0.309

Test system: not listed separately
Assay: COS7 lysate on small-molecule microarray, probe aHis, 635 nm (AID 1123);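 note: z-score combines 667nm fluorescence intensity with signal-to-noise per printed compound spot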
Conditions: COS7 cell lysate, fluorescence, higher = more signal

Row | Structure (SMILES) | composite z-score
30 | C=CCc1cccc([C@@H]2[C@@H](C)CC[C@H]3C(=O)N4[C@H](c5cccc(CC=C)c5)[C@@H](C)CC[C@H]4C(=O)N23)c1 | 0.564
31 | CCCCCCc1nc(C2CC2)c(C)c2c1[Si](C(C)C)(C(C)C)OC2 | -0.641
32 | CC(C)(C)OC(=O)CC[C@]1(C(=O)NCCN2CCOCC2)N=C(c2ccc(OCCCO)cc2)O[C@H]1c1ccccc1CN=[N+]=[N-] | 2.05
33 | CCOC(=O)C[C@H]1[C@H](OC(=O)c2ccccc2-c2ccccc2)[C@@H](NC(=O)c2ccc(-c3ccccc3)cc2)c2cc(OCCCO)ccc2N1C(=O)Cc1ccc(OC)cc1 | 0.416
34 | C=CCN1C(=O)[C@@]2(Cc3ccccc3)N=C(c3ccc(OCCCO)cc3)O[C@H]2c2ccccc21 | 2.83
35 | C=CCC(OC(C)=O)[C@@H]1[C@@H](N(Cc2cc3ccccc3o2)C(=O)c2ccc(C)cc2)c2cc(OCCCO)ccc2N1C(=O)c1ccc2ccccc2n1 (stereo not given in full) | 0.043
36 | C=C(C(=O)CC[C@H](OC(=O)c1ccccc1-c1ccccc1C(=O)O)c1ccc(CO)o1)C(C)C | 0.23
37 | O=C(CS)NCCCCCNC(=O)[C@H]1C[C@H]2C(=O)N3CCC[C@H]3C(=O)N2[C@H]1c1ccc(O)cc1 | 0.0961
38 | N#Cc1ccc(NN2C(C(O)CCc3ccccc3)C=CC3C(=O)N(c4ccccc4)C(=O)C32)cc1 (stereo not given) | 2.21
39 | O=[N+]([O-])c1ccc(C[n+]2ccc3ccc(O)cc3c2)o1 | 0.466
40 | Cc1ccc(S[C@]2(C(=O)NC(C)C)CC(=O)N(Cc3cc(C(F)(F)F)cc(C(F)(F)F)c3)[C@@H]2c2ccc(CO)cc2I)cc1 | 1.31
41 | COC(=O)[C@@]1(Cc2ccccc2N=[N+]=[N-])N=C(c2ccc(OCCCO)cc2)O[C@H]1c1ccccc1CN=[N+]=[N-] | 2.1
42 | O=C(NCc1ccccc1)c1ccc(Br)cc1[N+](=O)[O-] | 0.35
43 | C=C(COC)/C(=C/C[C@H](OC(C)=O)c1ccc(OCCO)cc1)c1cnc2ccccc2c1 | 0.193
44 | COc1cc2c(cc1OC)CN(C(=O)[C@H]1[C@@H]3C(=O)O[C@@H](c4ccccc4)[C@@H](c4ccccc4)N3[C@@H](c3ccccc3OCCO)[C@]13C(=O)Nc1ccc(C#CC4(O)CCCCCC4)cc13)CC2 | 2.12
45 | COCCOC(=O)N1C(=O)[C@@]2(c3cc(C#CCCO)ccc31)[C@H](c1ccc(O)cc1)N1[C@H](c3ccccc3)[C@H](c3ccccc3)OC(=O)[C@H]1[C@@H]2C(=O)Nc1nc2ccccc2s1 | 0.372
46 | CC[C@H]1C2=C3C(CC[C@H]4C(OC)OC[C@](C)([C@@H]34)N(C(=O)OC(C)(C)C)C2)C(CO)C1CO (stereo not given in full) | 3.15
47 | CN(C)C(=O)[C@@]1(Cc2ccccc2N=[N+]=[N-])N=C(c2ccc(OCCCO)cc2)O[C@H]1c1ccccc1CN=[N+]=[N-] | 3.13

Row | Structure (SMILES) | composite z-score
48 | CC(C)[C@H]1NC(=O)[C@@]23C(=O)N[C@@H](Cc4ccccc4)C2[C@H](C)[C@@]2(C)O[C@H]2C3/C=C/C/C=C\CNC(=O)[C@H](C)NC1=O (stereo not given in full) | -0.281
49 | O=C1c2ccccc2[C@](Cc2ccccc2I)(C(=O)NCc2ccccc2)[C@H](c2ccc(CO)cc2)N1Cc1ccccc1C(F)(F)F | 1.37
50 | O=C1c2ccccc2[C@](Cc2ccccc2I)(C(=O)NCC(F)(F)F)[C@H](c2ccc(CO)cc2)N1Cc1ccccc1C(F)(F)F | 1.58
51 | CCC1=C2CN(Cc3ccccc3Br)[C@@H]([C@@H](O)Cc3ccccc3)C2C=CCC1 (stereo not given in full) | 1.01
52 | C=CCc1cccc([C@H]2N[C@H](C(=O)O)CC[C@@H]2C)c1 | -0.31
53 | COC(=O)C1=CC(c2ccc(CO)cc2)=CC(c2cccs2)N(Cc2cccc(OC(F)(F)F)c2)C=C1C(=O)OC (stereo not given) | 2.76
54 | C=C(CCCC)C(=O)CC[C@@H](OC(=O)c1cccnc1)c1cccc(OCCO)c1 | 0.0383
55 | CO[C@H]1COC(=O)[C@H](Cc2ccccc2)NC(=O)CC=C[C@@H](C)[C@H](OC)COC(=O)CC=C[C@@H]1C | 0.199
56 | COCCOC(=O)N1C(=O)[C@@]2(c3cc(C#CCC(C(=O)OC)C(=O)OC)ccc31)[C@H](C(=O)N1CCN(c3ncccn3)CC1)[C@H]1C(=O)O[C@H](c3ccccc3)[C@H](c3ccccc3)N1[C@@H]2c1ccc(O)cc1 | 1.48
57 | CCCC=C(CCC)[C@@H](NS(=O)(=O)c1cccc(C(F)(F)F)c1)c1ccc(C(=O)OC)cc1 | 0.455
58 | NC(=O)[C@H]1[C@@H]2C(=O)O[C@@H](c3ccccc3)[C@@H](c3ccccc3)N2[C@@H](c2ccc(O)cc2)[C@]12C(=O)Nc1ccc(C#CCCO)cc12 | -0.119
59 | O=C(O)[C@@H]1Cc2c([nH]c3ccccc23)[C@@H](c2ccccc2)N1 | 0.319
60 | COc1cc2c(cc1OC)CN(C(=O)[C@@H]1[C@H]3C(=O)O[C@H](c4ccccc4)[C@H](c4ccccc4)N3[C@H](c3ccccc3OCCO)[C@@]13C(=O)Nc1ccccc13)CC2 | 0.938
61 | CCCC=C(CCC)[C@@H](NS(=O)(=O)c1ccc(-c2ccccc2)cc1)c1ccc(C(=O)OC)cc1 | 0.257
62 | O=C/C=C/c1ccccc1Cl | 0.333
63 | [N-]=[N+]=NCc1ccccc1[C@H]1OC(c2ccc(OCCCO)cc2)=N[C@@]1(Cc1ccccc1N=[N+]=[N-])C(=O)NCc1ccccc1 | 1.65
64 | O=C1c2ccccc2[C@](Cc2ccccc2I)(C(=O)O)[C@H](c2ccc(CO)cc2)N1C1CCCCC1 | 3.57
65 | C=CCC(OC(C)=O)[C@@H]1[C@@H](N(Cc2cc3ccccc3o2)C(=O)Cc2ccc(F)cc2)c2cc(OCCCO)ccc2N1C(=O)c1ccc(-c2ccccc2)cc1 (stereo not given in full) | 0.125
